± gives the standard deviation.
Tests used:
Details in all cases: modulator concentration 10 µM
[1] = test system: RAW-Dual (murine macrophage reporter line); assay: NF-kB reporter (SEAP) activity fold change vs agonist alone; higher = enhanced NF-kB activity
Procedure, shortened: (§1)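 RAW-Dual murine macrophage reporter cells were plated at 50 000 per well in 384-well plates, pin-transferred compound to 10 μM final, and pre-incubated for 1 hour at 37 °C before a PRR agonist was added and the cells incubated overnight. NF-κB activity was read from supernatant SEAP with QUANTI-Blue at 620 nm absorbance, and IRF activity from Lucia luciferase with QUANTI-Luc by luminescence. Each signal was expressed as fold change by dividing by the mean agonist-only control on the same plate. Two replicate plates were averaged, with errors obtained by propagation.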

[2] = test system: RAW-Dual (murine macrophage reporter line); assay: IRF reporter (Lucia luciferase) activity fold change vs agonist alone; higher = enhanced IRF activity
Procedure, shortened: as §1

[3] = test system: RAW-Dual (murine macrophage reporter line); assay: viability score (confluency relative to resting cells, overnight) (fraction); higher = more viable, active = viable (0.7 or more)
Procedure, shortened: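 RAW-Dual macrophages in 384-well plates were incubated overnight with compound, final concentration 10 μM. Confluency images from IncuCyte were processed in IncuCyte software into two masks covering all imaged wells. The viability score is each well's confluency relative to resting cells, and a compound met the cutoff when both masks exceeded 70% of resting cells.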

[4] = agonist: CpG ODN 1826 0.5 ug/mL

| SMILES | NF-kB reporter [1, 4] | NF-kB reporter ([1]; agonist: LPS 0.1 ug/mL) | NF-kB reporter ([1]; agonist: MPLA […]) | IRF reporter ([2]; agonist: 3'3'-cGAMP 10 ug/mL) | IRF reporter ([2]; agonist: LPS 0.1 ug/mL) | IRF reporter ([2]; agonist: MPLA […]) | viability score [3] |
| --- | --- | --- | --- | --- | --- | --- | --- |
| CC1(C)Cc2ccccc2C(C[N+](=O)[O-])=N1 | 0.899 ± 0.07 | 0.901 ± 0.1 | 1.65 ± 0.61 | 0.963 ± 0.056 | 1.26 ± 0.08 | 1.38 ± 0.13 | 0.997 (active) |
| CC(=O)Nc1ccc(O)cc1 [Prestw-868] | 0.876 ± 0.28 | 1.04 ± 0.081 | 0.965 ± 0.082 | 0.972 ± 0.056 | 0.938 ± 0.19 | 1.03 ± 0.14 | 0.998 (active) |
| CC(=C(C#N)C(=O)NCc1ccccc1)N(C)C | 0.808 ± 0.077 | 0.883 ± 0.1 | 1.08 ± 0.11 | 0.966 ± 0.045 | 1.22 ± 0.1 | 1.26 ± 0.17 | 1.02 (active) |
| Br.CCCCn1c(=N)n(CC(=O)OC)c2ccccc21 | 1.13 ± 0.1 | 0.957 ± 0.081 | 1.05 ± 0.059 | 0.955 ± 0.055 | 1 ± 0.055 | 1.15 ± 0.15 | 0.999 (active) |
| O=C(CCCCC(=O)NN=Cc1cccc(O)c1)NN=Cc1cccc(O)c1 | 1.05 ± 0.093 | 1.08 ± 0.081 | 0.935 ± 0.12 | 0.955 ± 0.032 | 1.41 ± 0.15 | 1.16 ± 0.17 | 1 (active) |
| NNc1ncnc2scc(-c3ccc(Cl)cc3)c12 | 0.931 ± 0.071 | 0.867 ± 0.07 | 1.32 ± 0.42 | 0.333 ± 0.015 | 1.3 ± 0.15 | 1.48 ± 0.21 | 0.997 (active) |
| Cc1ccc(S(=O)(=O)N2CCN(C(C)C)CC2)cc1 | 1.13 ± 0.11 | 0.94 ± 0.14 | 1.01 ± 0.043 | 0.96 ± 0.17 | 0.898 ± 0.037 | 0.994 ± 0.1 | 0.996 (active) |
| CN(C)c1ccc(O)c2c1C[C@H]1C[C@H]3[C@H](N(C)C)C(O)=C(C(N)=O)C(=O)[C@@]3(O)C(O)=C1C2=O.Cl | 0.96 ± 0.072 | 0.927 ± 0.052 | 0.959 ± 0.03 | 1.36 ± 0.37 | 1.04 ± 0.14 | 1.09 ± 0.17 | 0.999 (active) |
| CC(C)c1nc(CN(C)C(=O)N[C@@H](CCN2CCOCC2)C(=O)N[C@H](CC[C@H](Cc2ccccc2)NC(=O)OCc2cncs2)Cc2ccccc2)cs1 | 1.29 ± 0.073 | 0.959 ± 0.076 | 1.14 ± 0.036 | 0.687 ± 0.032 | 0.842 ± 0.11 | 0.839 ± 0.18 | 1 (active) |
| Cc1ccccc1OCC(O)CO (stereo not drawn) | 0.813 ± 0.22 | 1.08 ± 0.054 | 0.955 ± 0.07 | 0.93 ± 0.058 | 0.951 ± 0.13 | 1.02 ± 0.12 | 0.997 (active) |
| Cc1c(F)cc(C(=O)NC2CC2)cc1-c1ccc(C(=O)NCC(C)(C)C)cn1 | 0.825 ± 0.21 | 0.994 ± 0.05 | 1.01 ± 0.071 | 1.1 ± 0.043 | 0.808 ± 0.18 | 0.932 ± 0.088 | 1 (active) |
| COC(=O)c1cc(Br)ccc1NC(=O)c1ccccc1 | 1.07 ± 0.17 | 1.02 ± 0.17 | 1.03 ± 0.18 | 1.12 ± 0.045 | 1.24 ± 0.18 | 1.19 ± 0.21 | 0.99 (active) |
| Cc1nccn1CC1CCc2c(c3ccccc3n2C)C1=O.Cl.O.O (stereo not drawn) | 0.604 ± 0.09 | 0.917 ± 0.11 | 0.765 ± 0.044 | 0.832 ± 0.025 | 1.35 ± 0.14 | 1.01 ± 0.15 | 0.284 (inactive) |
| COc1ccc2c(c1)c(CC(=O)O)c(C)n2C(=O)c1ccc(Cl)cc1 | 1.23 ± 0.21 | 1.06 ± 0.16 | 0.951 ± 0.054 | 1.05 ± 0.034 | 1.25 ± 0.14 | 1.29 ± 0.1 | 1 (active) |

— the supplement of paper PMC10646978
